Data as given in the supplement of paper PMC13380429.

Tested on: Vero E6 infected with SARS-CoV-2
Experiment: inhibition of SARS-CoV-2 cytopathic effect; higher = more antiviral protection, active = above 15
Details: 48 h

Measured: inhibition of SARS-CoV-2 cytopathic effect

CN(C)CCn1cc(S(=O)(=O)c2cccc(F)c2)c2cccnc21
inactive: 1 nM 5.3% | 8.33 nM 5.65% | 100 nM 1.09% | 833.33 nM -1.84% | 10000 nM -1.97%

OC[C@@H](O)[C@@H](O)CO [erythritol]
inactive: 1 nM -0.84% | 8.33 nM -2.36% | 100 nM -2.74% | 833.33 nM 0.56% | 10000 nM 0.5%

CN1CCc2nc(C(=O)N[C@@H]3C[C@@H](C(=O)N(C)C)CC[C@@H]3NC(=O)C(=O)Nc3ccc(Cl)cn3)sc2C1 [edoxaban]
inactive: 1 nM -1.16% | 8.33 nM -1.57% | 100 nM -1.51% | 833.33 nM -3.37% | 10000 nM -1.69%

CONC(=N)c1ccc(-c2ccc(-c3ccc(C(=N)NOC)cc3)o2)cc1 [pafuramidine]
inactive: 1 nM -0.94% | 8.33 nM 1.16% | 100 nM -0.24% | 833.33 nM 0.72% | 10000 nM 2.7%

NC(=O)OCC(COC(N)=O)c1ccccc1 [felbamate]
inactive: 1 nM 1.11% | 8.33 nM 3.53% | 100 nM -0.7% | 833.33 nM 1.06% | 10000 nM 0.03%

CCCCN1CCCC1CNC(=O)c1cc(C#N)c2ccccc2c1OC (stereo not given) [nafadotride]
inactive: 1 nM -1.44% | 8.33 nM -0.63% | 100 nM -0.23% | 833.33 nM 0.59% | 10000 nM 0.87%

Cc1cc(N2CCN([C@@H]3CN[C@H](C(=O)N4CCSC4)C3)CC2)n(-c2ccccc2)n1 [teneligliptin]
inactive: 1 nM 0.52% | 8.33 nM 1.21% | 100 nM 1% | 833.33 nM 1.12% | 10000 nM -2.67%

FC(F)OC(F)(F)C(F)Cl (stereo not given) [enflurane]
inactive: 1 nM 1.24% | 8.33 nM 0.43% | 100 nM 1.56% | 833.33 nM -3.51% | 10000 nM -3.14%

Cc1ccc(S(=O)(=O)NC(=O)NN2CC3CCCC3C2)cc1 (stereo not given) [gliclazide]
inactive: 1 nM 0.85% | 8.33 nM 1.91% | 100 nM 1.12% | 833.33 nM 2.55% | 10000 nM 2.6%

CNC(=O)c1c(I)c(C(=O)NCC(=O)Nc2c(I)c(C(=O)O)c(I)c(C(=O)NCCO)c2I)c(I)c(N(C)C(C)=O)c1I [ioxaglic-acid]
inactive: 1 nM 1.6% | 8.33 nM 1.46% | 100 nM 1.47% | 833.33 nM 0.75% | 10000 nM 0.41%

CC(C)(O)CC(=O)NCCn1ccc2ncnc(Nc3ccc(Oc4cccc(C(F)(F)F)c4)c(Cl)c3)c21
inactive: 1 nM 4.78% | 8.33 nM 7.81% | 100 nM 3.51% | 833.33 nM -7.39% | 10000 nM -14.1%

c1cc2c(cc1[C@H]1OC[C@H]3[C@@H]1CO[C@@H]3c1ccc3c(c1)OCO3)OCO2 [sesamin]
inactive: 1 nM -1.62% | 8.33 nM -0.09% | 100 nM -0.37% | 833.33 nM 0.48% | 10000 nM -1.08%

CC(C)(C#N)c1ccc(N2C(=O)OCc3cnc4ccc(-c5cnc6ccccc6c5)cc4c32)cc1
inactive: 1 nM 4.95% | 8.33 nM 2.48% | 100 nM 2.65% | 833.33 nM 2.93% | 10000 nM 4.4%

CC=CC1=C(C(=O)O)N2C(=O)[C@@H](NC(=O)[C@H](N)c3ccc(O)cc3)[C@H]2SC1 (mixture of isomers) [cefprozil]
inactive: 1 nM -0.42% | 8.33 nM 0.76% | 100 nM 2.16% | 833.33 nM -0.77% | 10000 nM 8.62%

CN(C)c1ccc(/C=C2\CCCN=C2c2cccnc2)cc1 [DMAB-anabaseine]
inactive: 1 nM -2.66% | 8.33 nM -1.76% | 100 nM 0.68% | 833.33 nM 4.31% | 10000 nM -5.07%

Cn1cncc1[C@@](N)(c1ccc(Cl)cc1)c1ccc2c(c1)c(-c1cccc(Cl)c1)cc(=O)n2C [tipifarnib]
inactive: 1 nM 0.24% | 8.33 nM 0.1% | 100 nM 1.79% | 833.33 nM 2.2% | 10000 nM -9.4%

Cc1csc2c(N[C@@H](C)CN3CCN(S(=O)(=O)c4ccc(Cl)c(Cl)c4)CC3)ncnc12 [LPA2-antagonist-1]
inactive: 1 nM -0.43% | 8.33 nM -0.37% | 100 nM 1.73% | 833.33 nM 1.34% | 10000 nM 5.53%

N[C@H](C(=O)O)c1ccc(O)c(C(=O)O)c1 [3-carboxy-4-hydroxyphenylglycine-(S)]
inactive: 1 nM -1.22% | 8.33 nM 0.105% | 100 nM -0.545% | 833.33 nM -1.18% | 10000 nM 0.39%

CN(C)C(=S)SC(=S)N(C)C [tetramethylthiuram-monosulfide]
inactive: 1 nM -5.07% | 8.33 nM -6.29% | 100 nM -7.33% | 833.33 nM 11.9% | 10000 nM 10%

C[C@@H]1CN(c2c(F)c(F)c3c(=O)c(C(=O)O)cn(C4CC4)c3c2F)C[C@H](C)N1 [orbifloxacin]
inactive: 1 nM -6.82% | 8.33 nM -2.82% | 100 nM -5.64% | 833.33 nM -4.29% | 10000 nM -4.52%
